# Screening data (PubChem)
# Sfp inh: inhibitors of Bacillus subtilis Sfp phosphopantetheinyl transferase. Potency, µM, inactives show largest response in the series, negative = inhibition, hits mostly inhibitors. Biochemical Sfp PPTase activity, qHTS. 3.5% of 310,000 active. Q9F4F7;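 note: the enzyme is Sfp with the accession as filed and its product quenches rhodamine fluorescence; potency is the fitted concentration of half-maximal effect; 0% = enzyme reaction without inhibitor and -100% = no enzyme wells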
#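 With Hepes-Na pH 7.6 buffer containing 10 mM MgCl2, Sfp (15 nM) modified BHQ-2-YbbR (12.5 uM) using rhodamine-CoA (5 uM). Two reads 30 minutes apart at 525/598 nm yielded each well's rate.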
# ELG1 DNA repair: inhibitors of ELG1-dependent DNA repair in HEK293T cells; HEK293T ELG1-luciferase reporter, luminescence, 16 h; DNA damage induced by 5-fluorouridine; Potency, µM (top dose mostly 46.1 µM), inactives show at the highest dose activity change, negative = inhibition, hits mostly inhibitors; 2.3% of 330,000 active; note: potency is the fitted concentration of half-maximal effect; nearly all actives have a fitted effect of over 55% in size
#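 Quantitative HTS, concentration-response format. 2,000 cells/well co-treated with 5-fluorouridine and compound, 16 hr in 5% CO2 at 37 °C; ONE-Glo luminescence read after 30 min.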
# Coupling enz: counter-screen for Giardia aldolase inhibitors: coupling enzyme system; coupling enzyme system counterscreen, AmpLite Red fluorescence; activity change, negative = inhibition, % at 58.2 µM, hits read low; 0.67% of 290,000 active; in the data active = activity change below about -30%
#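 Fluorescence at 525 nm excitation and 598 nm emission measured inhibition of the coupled detection system without aldolase. Compounds (at 57.5 uM final) were preincubated 10 min at room temperature with coupling enzyme reagent before a 20 min substrate/AmpLite Red step.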
# Giardia killer: Giardia lamblia killing; Giardia lamblia trophozoite viability; activity change, % at 7.66 µM, hits read low; 0.15% of 340,000 active; in the data active = activity change below about -80%; inconclusive = between about -30% and that limit;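 note: parasites exposed to compound for two days anaerobically before the ATP read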
#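 Luminescent ATP signal served as the viability read-out, measured 15-30 min after adding ATP detection reagent to trophozoites that had been incubated with compounds for 48 hrs at 37 deg C anaerobically at 100 cells/well.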
# * marks the source's active call; other numbers are inactive results; ? = inconclusive; . = no result given; ! = not active in a repeat. The list is not random: actives were taken first. Their share in the collection is about 5.5%. Unless noted, calls come from the whole dose curve; as a rule, active = well fitted curve in the direction sought with a large enough effect; inconclusive = small, poorly fitted or top-dose-only effect, or another doubt; inactive = no such curve, though single readings can be large; an effect the other way counts as inactive or inconclusive. Unless noted, % is set by controls: 0 for no effect and ±100 for the full control effect.
SMILES,Sfp inh,ELG1 DNA repair,Coupling enz,Giardia killer
O=C(CCN1CCc2ccccc2CC1)c1ccc2c(c1)OCCO2,40µM*,-7%,1,-5
CC1(C)Cc2c(C#N)c(NCCO)nc(-c3ccco3)c2CO1,16µM*,?,2,2
O=C(Nc1nc(-c2ccc(F)cc2)cs1)C1CCN(C(=O)c2ccc(F)cc2)CC1,.,18µM*,.,0
O=C(Nc1ccccc1)N1CC[C@@]2(CCCN(C(=O)c3cc(C(F)(F)F)cc(C(F)(F)F)c3)C2)C1,-4%,.,1,.
O=C(CSc1nc2ccc(Nc3nc(N4CCCC4)nc(N4CCCC4)n3)cc2s1)NCc1ccco1,?,?,-1,1
CCN(CC(=O)Nc1ccc(NC(C)=O)cc1)C(=O)c1ccc(NC2CC2)c([N+](=O)[O-])c1,.,?,.,-12
CC(OC(=O)c1cc(=O)c2cc(Cl)ccc2o1)C(=O)N1CCCC1 (stereo not given),.,24%,.,-5
C=CCOC(=O)C1=C(C)NC(SCC(=O)N(CC)CC)=C(C#N)C1c1ccccc1 (stereo not given),10%,16µM*,0,8
Cc1ccccc1C(=O)c1c[nH]c(C(=O)N2CCN(c3ccccc3F)CC2)c1,11%,23µM*,-4,-24
CCOc1ccc(C(=O)Nc2nnc(C(C)C)s2)cc1OCC,89µM*,?,1,1
COc1ccc(/C=N\NC(=O)c2ccccc2F)cc1COc1ccc(F)cc1F,9%,8%,-3,7
Cc1cc(C)c(S(=O)(=O)N2CCN(C(=O)N(C)C)CC2)c(C)c1,7.1µM*,-4%,0,0
O=C(O)c1cc2ccccc2cn1,.,.,.,6
COc1ccc(S(=O)(=O)N2CCOCC2)cc1NC(=O)CN(C)Cc1c(F)cccc1Cl,-12%,21µM*,-2,-11
COc1ccccc1S(=O)(=O)Cc1ccc(C(=O)N2CCN(c3cccc(Cl)c3)CC2)o1,-11%,12µM*,1,6
C=CCC[C@H](Cc1ccc(F)cc1)C(=O)OC[C@@H](Cc1c[nH]c2ccccc12)NC(=O)[C@H](CC=C)CC(=O)NCCO,.,?,.,-21
O=C(CSc1nnc(-c2n[nH]c3ccccc23)n1-c1ccccc1)Nc1ccccc1Cl,-2%,23µM*,-1,9
COc1cc(C(=S)N2CCCC2)ccc1OS(=O)(=O)c1ccc(NC(C)=O)cc1,1%,?,5,-2
O=c1cc(-c2ccc(O)cc2)oc2cc(O)cc(O)c12,32µM*!,.,7,29
NC(=O)c1ccc(N2CCNC(=O)C2)c([N+](=O)[O-])c1,7%,-5%,3,14
Cn1c2c(c3cnc4cc(Cl)ccc4c31)CNCC2,.,.,.,-3
O=c1oc2ccccc2c(Nc2ccccc2O)c1[N+](=O)[O-],7%,5%,0,-16
CC(C)CC[n+]1ccn(-c2nc3ccccc3nc2[N-]S(=O)(=O)c2ccccc2)c1,79µM*,6%,0,5
COc1ccc(/C=N/Nc2nc(N3CCCC3)nc(N3CCCC3)n2)c(OC)c1OC,-8%,?,6,11
O=[N+]([O-])c1nn(-c2cccc(Cl)c2)n(O)c1=NCc1cccnc1,-3%,?,-1,-20
SMILES,Sfp inh,ELG1 DNA repair,Coupling enz,Giardia killer
Cn1c2ccccc2c(=O)n2c(=O)c3ccccc3cc12,15%,?,-35*,.
Cc1ccc(S(=O)(=O)Nc2nnc(CC(C)(C)C)s2)cc1,79µM*,4%,6,-18
O=C(c1ccccc1)c1coc(-c2ccccc2)c1,.,.,.,-10
O=C(C=Cc1ccco1)c1ccco1,.,.,.,-14
CC1(C)Cc2c(c(-c3ccco3)nc3sc4c(NCC5CCCO5)ncnc4c23)CO1 (stereo not given),20µM*,7.3µM*,0,57
COCCCC/C(=N\OCCN)c1ccc(C(F)(F)F)cc1,56µM*!,?,0,-23
CCOc1cc(N2CCOCC2)c(OCC)cc1NC(=O)COC(=O)[C@@H]1CCCN1S(=O)(=O)c1ccccc1F,-29%,-28%,-31*,-2
O=C(Nc1cc(S(=O)(=O)N2CCOCC2)ccc1N1CCCC1)C1COc2ccccc2O1 (stereo not given),-15%,?,0,-1
CN1CCc2nc(SCC(=O)Nc3cccc(F)c3)c(C#N)c(-c3cccs3)c2C1,79µM*,13%,-10,-4
CN1CCN(c2ccnc(-c3cccc(NS(C)(=O)=O)c3)n2)CC1,4%,.,0,.
CCN(C[C@H]1N[C@@](C)(C(=O)OC)[C@H]2C(=O)N(Cc3ccccc3)C(=O)[C@@H]12)C(=O)c1ccc(C(C)(C)C)cc1,.,10µM*,.,6
COc1ccccc1N1CCN(C(=O)c2cc(=O)c3c(C)cc(C)cc3o2)CC1,-14%,26µM*,-3,8
Cc1cn(CC(=O)NCCCN2CCCC2=O)c(=O)[nH]c1=O,.,.,.,25
c1ccc(Nc2nc(NCC3CCCO3)c3ccccc3n2)cc1 (stereo not given),?,?,-1,18
O=C(O)CCC1CCCC1,22%,.,0,.
CC(=O)c1ccc(N2C(=O)C3C(C2=O)C(C(=O)c2ccc(Cl)cc2)N2CCCC32)cc1 (stereo not given),22µM*,?,0,-13
OB(O)c1csc2ccccc12,6%,.,0,16
O=C(Nc1ccccc1N1CCN(C(=O)c2ccccc2)CC1)c1ccc(Cl)cc1,8%,-25%,3,-14
Cc1ccc(C(=O)N/N=C/c2ccc([N+](=O)[O-])s2)cc1,-2%,-23%,.,-93*
CCNc1ncc2nc(CCc3ccccc3)c(=O)n(-c3ccccc3)c2n1,-24%,.,-3,.
O=C(Nc1ccc2oc(-c3ccncc3)nc2c1)c1ccc([N+](=O)[O-])o1,12%,?,-1,-80*
COc1cc(-c2nc3c4ccccc4nc(=S)n3[nH]2)cc(OC)c1OC,-7%,1%,-11,21
O=C1CCCC2=C1C(c1ccc(O)c(O)c1)Nc1ccc3ccccc3c12 (stereo not given),.,.,.,-5
CCOC(=O)c1cc(-c2ccc(/C=C3/C(=O)NC(=O)C(C#N)=C3C)o2)ccc1Cl,50µM*,22%,-5,-9
C=CCC[C@@H](Cc1ccc(F)cc1)C(=O)OC[C@@H](Cc1c[nH]c2ccccc12)NC(=O)[C@H](CC=C)CC(=O)N(CCO)Cc1ccccc1,.,18µM*,.,10
Cc1nc2c(-c3ccccc3)c(C)nn2c(N)c1-c1ccccc1,10%,?,-1,-19
CC(C)c1ccccc1NC(=O)c1ccc2ncsc2c1,3%,?,1,-2
C#CCCCO/N=C1/[C@H]2O[C@@H]2[C@@H](O)[C@H]2[C@H]1CCn1c(=O)n(Cc3cc4c(cc3Cl)OCO4)c(=O)n12,14%,.,0,.
Cc1cc(C)nc(N/N=C/C2=C(N3CCOCC3)C(=C/c3ccccc3)/CC2)n1,7%,16µM*,5,10
CN(C)S(=O)(=O)c1cccc(NC(=S)N/N=C/c2cc(Br)ccc2O)c1,5%,2.9µM*,1,-3
